Among the data in PubChem BioAssay (EPA / NIEHS) are outcome and AC50 values, retold here.

Records with an inconclusive call do not appear. Active and inactive are the calls of the source. The calls were made as follows, unless noted: active = hit-call score of the fitted dose curve at least 0.9, where 1 is the maximum; inconclusive = response in the unintended direction; inactive = score below 0.9.

The nature of test [1]: ATG_TAL_CIS: Attagene CIS-FACTORIAL HepG2 Assay for human TAL Basal Promoter (AID 2282966; active = hit-call score of the fitted dose curve at least 0.9, where 1 is the maximum; inactive = score below 0.9;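 also: background control endpoint measuring basal TAL promoter reporter mRNA not a specific factor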). The following applies: HepG2 Attagene cis-factorial TAL promoter reporter; actives raise or lower the signal. In a few lines: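 Background-control endpoint: basal TAL promoter reporter transcripts in transiently transfected HepG2, measured 24 h after dosing. Read-out by RT-PCR with fluorescent primer extension and capillary electrophoresis; gain or loss of signal fitted relative to DMSO.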

The nature of test [2]: ATG_TGFb_CIS: Attagene CIS-FACTORIAL HepG2 Assay for human Transforming Growth Factor (TGF) (AID 2282967; active = hit-call score of the fitted dose curve at least 0.9, where 1 is the maximum; inactive = score below 0.9). The conditions noted are these: HepG2 Attagene CIS TGFb reporter, mRNA transcription; actives raise or lower the signal. The gist of the method: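 Liver HepG2 line, cis-factorial reporter panel, 24 h dosing. Quantitation: RT-PCR products labeled with 6-FAM, cut with HpaI, resolved by capillary electrophoresis; DMSO-referenced bidirectional analysis.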

Test [3] is described as follows: ATG_VDRE_CIS: Attagene CIS-FACTORIAL HepG2 Assay for human Vitamin D Receptor Element (VDRE) (AID 2282968; active = hit-call score of the fitted dose curve at least 0.9, where 1 is the maximum; inactive = score below 0.9). The following applies: HepG2 VDRE cis-reporter transcription, actives raise or lower the signal. In a few lines:
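Measures endogenous factor activity through cis-element-driven reporter transcripts in transiently transfected HepG2. Cells are treated 24 h; reporter mRNA is quantified by RT-PCR and capillary electrophoresis; fitting is bidirectional.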

The target in test [4] is Nuclear receptor subfamily 1 group I member 3 (Homo sapiens) (UniProt Q14994). Put plainly: ATG_CAR_TRANS: Attagene TRANS-FACTORIAL HepG2 Assay for human Constitutive Androstane Receptor (CAR) (AID 2282969).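 Also: activators raise reporter mRNA above DMSO so AC50 marks induction.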 The following applies: HepG2 Attagene TRANS-FACTORIAL CAR reporter. The gist of the method: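 Signal is reporter mRNA induction relative to DMSO, measured 24 h after dosing by RT-PCR with fluorescent primer extension and capillary electrophoresis. Human HepG2 liver cells carried transiently transfected chimeric NR-Gal4/GAL4-UAS reporter constructs.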
Nuclear receptor subfamily 1 group I member 3 (Homo sapiens), sequence (Q14994 whole entry, looked up, the tested form may be a part): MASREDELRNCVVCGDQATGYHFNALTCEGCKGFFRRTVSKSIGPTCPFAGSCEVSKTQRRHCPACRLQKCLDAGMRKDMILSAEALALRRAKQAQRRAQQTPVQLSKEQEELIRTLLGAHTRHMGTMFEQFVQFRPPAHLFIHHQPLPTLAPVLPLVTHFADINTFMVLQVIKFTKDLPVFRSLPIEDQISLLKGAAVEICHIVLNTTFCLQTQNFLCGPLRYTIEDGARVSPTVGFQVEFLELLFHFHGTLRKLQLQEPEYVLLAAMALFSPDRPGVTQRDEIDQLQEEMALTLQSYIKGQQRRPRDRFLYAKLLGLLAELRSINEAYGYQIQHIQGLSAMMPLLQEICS

The target in test [5] is Estrogen receptor (Homo sapiens) (UniProt P03372). Put plainly: ATG_ERa_TRANS: Attagene TRANS-FACTORIAL HepG2 Assay for human Estrogen Receptor alpha (ERa) (AID 2282970). The conditions noted are these: HepG2 Attagene TRANS ERa GAL4 reporter, mRNA. The gist of the method: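 Reporter transcripts were measured 24 h after dosing by RT-PCR with fluorescent primer extension and capillary electrophoresis. The system is transiently transfected HepG2 expressing exogenous NR-Gal4 chimeras driving GAL4-UAS reporters; DMSO is the baseline.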

In test [6] the target is X-box-binding protein 1 (Homo sapiens) (UniProt P17861). Put plainly: ATG_Xbp1_CIS: Attagene CIS-FACTORIAL HepG2 Assay for human X-box Binding Protein 1 (XBP1) (AID 2282972; active = hit-call score of the fitted dose curve at least 0.9, where 1 is the maximum; inactive = score below 0.9). The conditions noted are these: HepG2 XBP1 cis-element reporter, Attagene multiplex; actives raise or lower the signal. In a few lines: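 Multiplexed cis-reporter readout in transfected HepG2 liver cells. Exposure lasted 24 hours. Activity in either direction was fitted against DMSO as negative control and baseline.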
X-box-binding protein 1 (Homo sapiens), sequence (P17861 whole entry, looked up): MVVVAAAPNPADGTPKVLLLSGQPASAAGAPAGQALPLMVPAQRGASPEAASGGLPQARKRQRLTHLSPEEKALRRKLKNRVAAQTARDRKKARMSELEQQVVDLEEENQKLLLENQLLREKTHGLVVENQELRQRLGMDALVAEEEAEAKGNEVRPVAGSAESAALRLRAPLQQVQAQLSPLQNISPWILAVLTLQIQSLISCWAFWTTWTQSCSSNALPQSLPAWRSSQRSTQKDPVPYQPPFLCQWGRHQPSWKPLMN

A short description of test [7]: ATG_M_06_TRANS: Attagene TRANS-FACTORIAL HepG2 Assay for M06 Transcription Factor (Internal Marker) (AID 2282983). The following applies: HepG2 Attagene TRANS M06 internal marker reporter. In a few lines: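 Background-control reporter readout: after 24 h chemical exposure of transiently transfected HepG2 (GAL4-UAS reporter units), mRNA quantified by RT-PCR with fluorescent labeling and capillary electrophoresis. Gain-of-signal fitting against DMSO baseline.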

Test [8] is described as follows: ATG_M_32_TRANS: Attagene TRANS-FACTORIAL HepG2 Assay for M32 Transcription Factor (Internal Marker) (AID 2282984). The following applies: HepG2 Attagene TRANS M32 internal marker reporter. The gist of the method:
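Cell-based TRANS-format assay in HepG2: exogenous chimeric GAL4 reporter units transiently expressed, compounds applied 24 h. Reporter mRNA detected by RT-PCR plus capillary electrophoresis; this readout is an internal background marker.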

The target of test [9] is Nuclear receptor subfamily 4 group A member 2 (Homo sapiens) (UniProt P43354). Put plainly: ATG_NURR1_TRANS: Attagene TRANS-FACTORIAL HepG2 Assay for human Nuclear Receptor Related Protein 1 (NURR1) (AID 2282985). The conditions noted are these: HepG2 Attagene TRANS reporter, mRNA readout. In a few lines:
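Measures transcriptional activation by an exogenous NR-Gal4 chimera in transfected HepG2 liver cells. After 24 h, reporter RNA is reverse-transcribed, amplified and resolved by capillary electrophoresis; DMSO defines baseline.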

Test [10] deals with Transcriptional activator Myb (Homo sapiens) (UniProt P10242). Put plainly: ATG_Myb_CIS: Attagene CIS-FACTORIAL HepG2 Assay for human Myeloblastosis (Myb) Proto-Oncogene Transcription Factor (AID 2282986; active = hit-call score of the fitted dose curve at least 0.9, where 1 is the maximum; inactive = score below 0.9). The following applies: HepG2 Attagene CIS-FACTORIAL Myb reporter transcription; actives raise or lower the signal. In a few lines: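 Reporter transcript levels, quantified by fluorescent RT-PCR and capillary electrophoresis, serve as the read-out. Transfected HepG2 cells carrying cis-promoter reporter units are dosed for 24 hours, and curves are fitted bidirectionally against DMSO controls.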
Transcriptional activator Myb (Homo sapiens), sequence (P10242 whole entry, looked up): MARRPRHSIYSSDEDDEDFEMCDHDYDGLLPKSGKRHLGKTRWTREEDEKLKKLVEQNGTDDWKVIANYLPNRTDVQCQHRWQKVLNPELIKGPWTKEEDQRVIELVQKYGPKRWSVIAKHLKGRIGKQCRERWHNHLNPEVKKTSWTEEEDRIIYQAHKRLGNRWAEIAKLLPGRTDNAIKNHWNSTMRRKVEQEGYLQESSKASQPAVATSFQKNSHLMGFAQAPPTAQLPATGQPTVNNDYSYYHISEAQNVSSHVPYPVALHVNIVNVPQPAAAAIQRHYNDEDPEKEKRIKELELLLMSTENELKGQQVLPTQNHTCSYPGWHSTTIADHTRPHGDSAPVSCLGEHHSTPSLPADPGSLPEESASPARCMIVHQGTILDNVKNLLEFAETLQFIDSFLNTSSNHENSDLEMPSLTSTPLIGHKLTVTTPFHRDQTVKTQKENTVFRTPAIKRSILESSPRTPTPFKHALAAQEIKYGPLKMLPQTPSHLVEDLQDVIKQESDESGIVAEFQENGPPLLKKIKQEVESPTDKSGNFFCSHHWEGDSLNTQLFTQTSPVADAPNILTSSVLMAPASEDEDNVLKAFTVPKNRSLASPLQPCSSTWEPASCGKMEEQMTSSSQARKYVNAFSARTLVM

Test [11] has as its target Nuclear respiratory factor 1 (Homo sapiens) (UniProt Q16656). Put plainly: ATG_NRF1_CIS: Attagene CIS-FACTORIAL HepG2 Assay for human Nuclear Respiratory Factor 1 (NRF1) Orphan Gene (AID 2282987; active = hit-call score of the fitted dose curve at least 0.9, where 1 is the maximum; inactive = score below 0.9). The conditions noted are these: HepG2 NRF1 cis-element reporter, Attagene multiplex; actives raise or lower the signal. The gist of the method:
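Multiplexed cis-reporter assay, HepG2 cells, 24 h treatment. Total RNA → oligo(dT) RT → PCR with reporter-specific primers → 6-FAM primer extension → HpaI cut → CE. Bidirectional fit vs DMSO.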

Test [12] concerns the target Steroid hormone receptor ERR1 (Homo sapiens) (UniProt P11474). Put plainly: ATG_ERRa_TRANS: Attagene TRANS-FACTORIAL HepG2 Assay for human Estrogen-Related Receptor alpha (ERRa) (AID 2282971). The conditions noted are these: HepG2 Attagene TRANS reporter, ERRa transactivation. In a few lines: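 Reporter transcripts from ERRa-Gal4 chimera activity measured in transiently transfected human HepG2 cells 24 hours after dosing, using RT-PCR with 6-FAM primer extension, HpaI digestion and capillary electrophoresis; DMSO is baseline.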

Test [13] concerns the target Estrogen-related receptor gamma (Homo sapiens) (UniProt P62508). Put plainly: ATG_ERRg_TRANS: Attagene TRANS-FACTORIAL HepG2 Assay for human Estrogen-Related Receptor gamma (ERRg) (AID 2282977).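 Also: hits increase reporter signal over DMSO so potencies reflect activators.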 The following applies: HepG2 Attagene TRANS reporter, ERRg transactivation. The gist of the method: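 Readout: fluorescent reporter-mRNA fragments resolved by capillary electrophoresis after RT-PCR and HpaI cut. Cells: transiently transfected HepG2 carrying GAL4-UAS reporters driven by exogenous NR-Gal4 chimeras, dosed 24 h. Activity fitted upward relative to DMSO baseline.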

Test [14] concerns the target Glucocorticoid receptor (Homo sapiens) (UniProt P04150). Put plainly: ATG_GR_TRANS: Attagene TRANS-FACTORIAL HepG2 Assay for human Glucocorticoid Receptor (GR) (AID 2282978).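 Also: activators score as hits since higher reporter transcript over DMSO is fitted.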 The following applies: HepG2 Attagene TRANS GR reporter, mRNA transcription. The gist of the method: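 Fluorescent capillary-electrophoresis quantitation of reporter mRNA is the readout, taken 24 h after dosing human HepG2 cells carrying transiently transfected GAL4-UAS reporter units activated by chimeric NR-GAL4 fusions; activity scored as induction over DMSO.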

Test [15] deals with Bile acid receptor (Homo sapiens) (UniProt Q96RI1). Put plainly: ATG_FXR_TRANS: Attagene TRANS-FACTORIAL HepG2 Assay for Farnesoid X Receptor (FXR) (AID 2282979).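 Also: hits raise reporter mRNA above DMSO so AC50 marks FXR activation.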 The conditions noted are these: HepG2 Attagene TRANS FXR-GAL4 reporter transcription. The gist of the method:
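Reporter transcripts from transfected HepG2 cells were measured 24 h after dosing, using RT-PCR with capillary electrophoresis of 6-FAM-labelled fragments. The read-out reflects activity of exogenous FXR-Gal4 chimera on GAL4-UAS units, with induction relative to DMSO.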

In test [16] the target is Oxysterols receptor LXR-alpha (Homo sapiens) (UniProt Q13133). Put plainly: ATG_LXRa_TRANS: Attagene TRANS-FACTORIAL HepG2 Assay for human Liver X Receptor alpha (LXRa) (AID 2282980). The following applies: HepG2 Attagene TRANS reporter, LXRa transactivation. The gist of the method: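 Chemical-induced reporter mRNA measured by RT-PCR with fluorescent labelling and capillary electrophoresis after 24 h dosing of transiently transfected HepG2 cells expressing exogenous NR-Gal4 chimeras; increases scored against DMSO baseline.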
Oxysterols receptor LXR-alpha (Homo sapiens), sequence (Q13133 whole entry, looked up, the tested form may be a part): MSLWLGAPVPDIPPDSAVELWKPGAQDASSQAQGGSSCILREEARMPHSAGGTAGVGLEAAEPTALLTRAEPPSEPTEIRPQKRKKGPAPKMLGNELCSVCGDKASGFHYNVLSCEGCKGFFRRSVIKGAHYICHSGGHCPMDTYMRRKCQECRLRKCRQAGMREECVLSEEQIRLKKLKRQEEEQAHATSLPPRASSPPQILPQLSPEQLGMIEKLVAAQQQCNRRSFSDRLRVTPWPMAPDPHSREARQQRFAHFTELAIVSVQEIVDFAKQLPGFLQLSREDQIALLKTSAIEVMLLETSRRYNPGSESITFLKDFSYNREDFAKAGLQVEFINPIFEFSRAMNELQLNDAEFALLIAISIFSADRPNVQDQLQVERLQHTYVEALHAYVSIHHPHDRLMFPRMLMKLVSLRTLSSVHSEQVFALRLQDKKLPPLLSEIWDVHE

Test [17] addresses Oxysterols receptor LXR-beta (Homo sapiens) (UniProt P55055). Put plainly: ATG_LXRb_TRANS: Attagene TRANS-FACTORIAL HepG2 Assay for human Liver X Receptor beta (LXRb) (AID 2282981). The conditions noted are these: HepG2 Attagene TRANS GAL4-LXRb reporter, mRNA. In a few lines: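 After 24 h of chemical treatment, transfected HepG2 cells yield total RNA; reporter cDNA is PCR-amplified, FAM-labelled, HpaI-cut and run on capillary electrophoresis. Signal reflects chimeric LXRb-Gal4 activity on GAL4-UAS reporters.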

Test [18] can be described thus: ATG_GAL4_TRANS: Attagene TRANS-FACTORIAL HepG2 Assay for GAL4 (Internal Marker) (AID 2282976). The following applies: HepG2 Attagene TRANS GAL4 internal marker reporter. The gist of the method: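 In transfected human HepG2 liver cells dosed 24 h, GAL4 reporter mRNA serves as a baseline marker. Detection by RT-PCR with fluorescent capillary electrophoresis, activity fitted upward relative to DMSO.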

For test [19], the target named is Hepatocyte nuclear factor 4-alpha (Homo sapiens) (UniProt P41235). Put plainly: ATG_HNF4a_TRANS: Attagene TRANS-FACTORIAL HepG2 Assay for human Hepatocyte Nuclear Factor 4 alpha (HNF4a) (AID 2282982). The conditions noted are these: HepG2 HNF4a transactivation reporter, mRNA readout. The gist of the method:
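Multiplexed reporter assay: transfected HepG2, 24 h exposure, total RNA → oligo(dT) RT → PCR → 6-FAM extension → HpaI digest → CE fluorescence. DMSO = negative control.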

Test [20] can be described thus: ATG_M_19_TRANS: Attagene TRANS-FACTORIAL HepG2 Assay for M19 Transcription Factor (Internal Marker) (AID 2282974). The following applies: HepG2 Attagene TRANS-FACTORIAL M19 internal marker reporter. The gist of the method:
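Fluorescence of 6-FAM-labelled reporter cDNA fragments, separated by capillary electrophoresis, served as the readout. These derived from HepG2 cells carrying transfected GAL4-UAS reporter units after 24 h dosing, with DMSO as negative control.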

Oxysterols receptor LXR-beta (Homo sapiens), sequence (P55055 whole entry, looked up, the tested form may be a part): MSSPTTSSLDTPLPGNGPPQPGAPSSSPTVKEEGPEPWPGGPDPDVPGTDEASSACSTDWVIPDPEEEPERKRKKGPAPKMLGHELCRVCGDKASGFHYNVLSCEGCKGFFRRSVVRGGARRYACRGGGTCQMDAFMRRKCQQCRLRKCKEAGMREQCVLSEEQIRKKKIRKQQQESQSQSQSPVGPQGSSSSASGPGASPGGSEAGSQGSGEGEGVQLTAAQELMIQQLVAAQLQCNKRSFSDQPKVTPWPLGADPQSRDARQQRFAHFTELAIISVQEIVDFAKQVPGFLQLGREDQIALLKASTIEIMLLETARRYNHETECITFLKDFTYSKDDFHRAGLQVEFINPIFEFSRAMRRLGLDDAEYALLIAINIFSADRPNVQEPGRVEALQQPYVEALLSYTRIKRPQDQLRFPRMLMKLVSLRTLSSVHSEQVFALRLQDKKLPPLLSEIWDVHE
Nuclear respiratory factor 1 (Homo sapiens), sequence (Q16656 whole entry, looked up): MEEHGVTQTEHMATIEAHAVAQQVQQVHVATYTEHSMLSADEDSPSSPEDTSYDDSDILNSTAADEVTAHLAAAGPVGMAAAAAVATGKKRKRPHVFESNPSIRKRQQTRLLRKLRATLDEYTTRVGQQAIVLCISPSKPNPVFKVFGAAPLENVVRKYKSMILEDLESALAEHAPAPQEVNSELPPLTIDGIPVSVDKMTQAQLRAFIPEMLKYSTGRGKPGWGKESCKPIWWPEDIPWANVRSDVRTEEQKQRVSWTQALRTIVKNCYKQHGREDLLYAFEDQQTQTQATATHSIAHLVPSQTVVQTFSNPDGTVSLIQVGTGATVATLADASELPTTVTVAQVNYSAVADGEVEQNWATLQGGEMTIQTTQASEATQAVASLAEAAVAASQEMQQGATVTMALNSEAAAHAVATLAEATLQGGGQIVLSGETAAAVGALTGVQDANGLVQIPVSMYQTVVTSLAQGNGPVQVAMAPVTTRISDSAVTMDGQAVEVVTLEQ
Steroid hormone receptor ERR1 (Homo sapiens), sequence (P11474 whole entry, looked up, the tested form may be a part): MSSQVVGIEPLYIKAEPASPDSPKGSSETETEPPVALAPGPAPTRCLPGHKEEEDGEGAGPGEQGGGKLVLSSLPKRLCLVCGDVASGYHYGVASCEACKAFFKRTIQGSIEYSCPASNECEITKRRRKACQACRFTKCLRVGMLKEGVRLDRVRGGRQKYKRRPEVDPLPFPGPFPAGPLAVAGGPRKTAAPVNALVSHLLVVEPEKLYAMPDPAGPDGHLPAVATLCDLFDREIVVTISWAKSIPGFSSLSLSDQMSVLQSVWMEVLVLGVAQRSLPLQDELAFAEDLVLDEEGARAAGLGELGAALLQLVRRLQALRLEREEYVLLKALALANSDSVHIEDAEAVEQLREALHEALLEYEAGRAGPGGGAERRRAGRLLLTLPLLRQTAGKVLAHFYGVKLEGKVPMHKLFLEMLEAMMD
Bile acid receptor (Homo sapiens), sequence (Q96RI1 whole entry, looked up, the tested form may be a part): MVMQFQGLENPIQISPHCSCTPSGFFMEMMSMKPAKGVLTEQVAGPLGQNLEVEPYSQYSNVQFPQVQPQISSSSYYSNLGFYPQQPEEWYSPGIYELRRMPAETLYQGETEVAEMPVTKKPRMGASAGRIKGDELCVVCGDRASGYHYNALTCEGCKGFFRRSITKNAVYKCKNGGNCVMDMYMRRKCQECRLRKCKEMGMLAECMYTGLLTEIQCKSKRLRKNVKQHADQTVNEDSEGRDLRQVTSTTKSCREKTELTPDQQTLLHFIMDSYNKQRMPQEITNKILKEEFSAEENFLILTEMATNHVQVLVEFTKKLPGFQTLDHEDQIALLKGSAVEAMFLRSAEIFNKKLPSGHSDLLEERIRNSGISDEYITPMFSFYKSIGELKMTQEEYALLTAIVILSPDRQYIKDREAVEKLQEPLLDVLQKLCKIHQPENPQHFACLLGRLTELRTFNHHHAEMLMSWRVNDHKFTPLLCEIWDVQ
Nuclear receptor subfamily 4 group A member 2 (Homo sapiens), sequence (P43354 whole entry, looked up, the tested form may be a part): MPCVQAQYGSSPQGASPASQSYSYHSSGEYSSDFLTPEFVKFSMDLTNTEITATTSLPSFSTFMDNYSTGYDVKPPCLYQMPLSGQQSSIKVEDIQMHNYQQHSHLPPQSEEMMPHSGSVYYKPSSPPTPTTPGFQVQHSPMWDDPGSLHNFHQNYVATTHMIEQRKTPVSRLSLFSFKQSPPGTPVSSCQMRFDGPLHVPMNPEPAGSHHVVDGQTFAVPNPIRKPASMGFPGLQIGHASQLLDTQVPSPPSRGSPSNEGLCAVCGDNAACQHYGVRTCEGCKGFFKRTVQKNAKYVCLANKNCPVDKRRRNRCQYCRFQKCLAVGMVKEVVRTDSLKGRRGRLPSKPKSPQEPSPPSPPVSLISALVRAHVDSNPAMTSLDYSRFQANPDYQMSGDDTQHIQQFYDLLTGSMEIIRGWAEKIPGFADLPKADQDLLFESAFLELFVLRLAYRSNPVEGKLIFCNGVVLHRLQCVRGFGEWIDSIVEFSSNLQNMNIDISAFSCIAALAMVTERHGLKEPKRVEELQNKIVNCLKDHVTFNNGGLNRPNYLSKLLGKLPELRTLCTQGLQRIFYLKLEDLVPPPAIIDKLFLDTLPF
Glucocorticoid receptor (Homo sapiens), sequence (P04150 whole entry, looked up, the tested form may be a part): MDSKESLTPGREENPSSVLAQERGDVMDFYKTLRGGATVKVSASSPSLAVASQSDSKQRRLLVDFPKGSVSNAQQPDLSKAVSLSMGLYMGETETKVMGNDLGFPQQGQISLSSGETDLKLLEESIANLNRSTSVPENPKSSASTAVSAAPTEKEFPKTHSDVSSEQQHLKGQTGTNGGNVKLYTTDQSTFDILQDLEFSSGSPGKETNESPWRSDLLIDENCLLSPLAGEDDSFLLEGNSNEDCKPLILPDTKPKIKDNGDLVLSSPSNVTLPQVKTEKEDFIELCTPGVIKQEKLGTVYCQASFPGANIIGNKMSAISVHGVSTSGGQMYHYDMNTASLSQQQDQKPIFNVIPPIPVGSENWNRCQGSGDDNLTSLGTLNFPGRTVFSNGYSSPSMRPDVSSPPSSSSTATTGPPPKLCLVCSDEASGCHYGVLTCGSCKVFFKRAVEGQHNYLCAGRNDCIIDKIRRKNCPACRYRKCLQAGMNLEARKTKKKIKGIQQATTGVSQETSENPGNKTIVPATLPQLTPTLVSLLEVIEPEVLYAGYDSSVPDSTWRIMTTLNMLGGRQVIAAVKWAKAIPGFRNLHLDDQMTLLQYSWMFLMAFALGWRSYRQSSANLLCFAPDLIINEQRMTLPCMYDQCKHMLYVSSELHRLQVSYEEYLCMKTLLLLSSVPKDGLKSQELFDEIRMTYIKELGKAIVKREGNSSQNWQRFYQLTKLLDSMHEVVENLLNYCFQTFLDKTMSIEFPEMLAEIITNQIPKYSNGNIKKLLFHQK

One may read the AC50 as the midpoint of the concentration-response curve, whichever way the signal moves. As for `CCCC(=O)C(CC)Sc1ccoc1C` (configuration not stated), the call in test [1], in test [2], in [4], in test [7], in test [8] and in test [9] was inactive. In addition, the compound was called inactive in [10] and in [11]. In addition, the AC50 is 26.7 µM (active) in [3], 16 µM (active) in test [5] and 25.8 µM (active) in test [6].
Turning to `CCCCCCC(O)CCCCCCCCCCC(=O)O` (configuration not stated), the result in [1], in [2], in test [3], in test [4], in test [12] and in test [13] was inactive. Also, the compound was classed as inactive in test [14], in test [15], in test [16], in test [17], in test [7] and in test [8]. The result in test [9], in test [10] and in test [11] was inactive.
For `COc1ccccc1[N+](=O)[O-]`, the outcome in test [1], in test [2], in test [3], in [4], in [12] and in test [6] was inactive. Also, the result in test [13], in test [15], in test [7] and in test [11] was inactive.
With `NCC1CCCC(CN)C1` (configuration not stated), the compound was called inactive in test [1], in test [2], in test [3], in [4], in [12] and in [18]. Further, the result in test [14], in test [15], in test [17], in test [19], in [7] and in test [8] was inactive. Besides, the outcome in [9], in test [10] and in [11] was inactive.
On to `CCCCCCOC(=O)CCC`, for which the compound was classed as inactive in test [1], in test [2], in test [3], in test [4], in test [6] and in [20]. In addition, the compound was classed as inactive in [16], in test [17], in [7], in [10] and in test [11].
